For 2 sequences, binding signal results are on record in paper PMC7862700, “An all-to-all approach to the identification of sequence-specific readers for epigenetic DNA modifications on cytosine”.

What all share (assay): DAPPL (digital affinity profiling via proximity ligation, sequencing); 10 mM Tris-HCl pH 7.5, 50 mM NaCl, 1 mM DTT, 4% glycerol, room temperature, 30 min; GST-TFs on glutathione beads, 16-mer random dsDNA library, 0.1% formaldehyde crosslink after washing; high values mean tight binding
What all share (conditions): protein: recombinant; tags: N-terminal GST; dsDNA, one strand shown

The target in one assay is T1, FLI1 (Homo sapiens, UniProt Q01543 1-452).
T1 sequence: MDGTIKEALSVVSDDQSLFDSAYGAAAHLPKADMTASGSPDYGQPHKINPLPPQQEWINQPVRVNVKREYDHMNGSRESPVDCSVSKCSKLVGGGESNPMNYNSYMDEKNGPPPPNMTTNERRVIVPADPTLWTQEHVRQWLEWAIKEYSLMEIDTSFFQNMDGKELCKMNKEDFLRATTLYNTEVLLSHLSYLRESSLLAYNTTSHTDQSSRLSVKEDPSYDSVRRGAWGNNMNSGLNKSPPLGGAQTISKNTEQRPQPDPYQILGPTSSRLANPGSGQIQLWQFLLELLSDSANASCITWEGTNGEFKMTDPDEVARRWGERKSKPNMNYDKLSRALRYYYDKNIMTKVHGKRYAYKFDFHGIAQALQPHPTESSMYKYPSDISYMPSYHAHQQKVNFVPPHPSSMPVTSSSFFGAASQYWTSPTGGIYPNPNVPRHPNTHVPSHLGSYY
In short, it runs like this:
(§1)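 Human transcription factors fused to GST were expressed in yeast, captured on glutathione beads, given DNA barcodes and pooled with a GST-only negative control. Pools were incubated with 200 nmole of a 16-mer random double-stranded DNA library in Tris/NaCl/DTT/glycerol buffer at room temperature for 30 min. They were then washed, crosslinked with 0.1% formaldehyde, proximity-ligated (BsaI/T4 ligase, 1 h, 37 °C), PCR-amplified and sequenced on an Illumina NextSeq500. Binding signal is each 6-mer's read frequency for a factor divided by its frequency for the GST control.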

Another assay concerns the target ELF1 (Homo sapiens, UniProt P32519 1-619). The procedure, abridged: as §1
The target in another assay is T2, ETV7 (Homo sapiens, UniProt Q9Y603 1-341).
T2 sequence: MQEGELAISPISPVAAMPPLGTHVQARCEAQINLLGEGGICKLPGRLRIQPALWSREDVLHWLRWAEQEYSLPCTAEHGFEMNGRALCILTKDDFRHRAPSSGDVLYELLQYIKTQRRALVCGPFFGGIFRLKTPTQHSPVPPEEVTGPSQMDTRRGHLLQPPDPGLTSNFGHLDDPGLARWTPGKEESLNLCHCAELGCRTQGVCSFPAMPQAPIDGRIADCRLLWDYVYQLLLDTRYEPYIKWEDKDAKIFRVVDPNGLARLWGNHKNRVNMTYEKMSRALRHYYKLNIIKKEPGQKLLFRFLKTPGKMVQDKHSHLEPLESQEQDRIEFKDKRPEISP
In short, it runs like this: as §1

Another assay deals with T3, ETV3 (Homo sapiens, UniProt P41162-2 1-143).
T3 sequence: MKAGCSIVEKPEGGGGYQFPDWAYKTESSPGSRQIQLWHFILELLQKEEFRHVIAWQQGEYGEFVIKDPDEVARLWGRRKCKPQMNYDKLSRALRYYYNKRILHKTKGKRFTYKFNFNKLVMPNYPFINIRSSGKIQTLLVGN
The procedure, abridged: as §1

Another assay has as its target T4, ELK1 (Homo sapiens, UniProt P19419 1-428).
T4 sequence: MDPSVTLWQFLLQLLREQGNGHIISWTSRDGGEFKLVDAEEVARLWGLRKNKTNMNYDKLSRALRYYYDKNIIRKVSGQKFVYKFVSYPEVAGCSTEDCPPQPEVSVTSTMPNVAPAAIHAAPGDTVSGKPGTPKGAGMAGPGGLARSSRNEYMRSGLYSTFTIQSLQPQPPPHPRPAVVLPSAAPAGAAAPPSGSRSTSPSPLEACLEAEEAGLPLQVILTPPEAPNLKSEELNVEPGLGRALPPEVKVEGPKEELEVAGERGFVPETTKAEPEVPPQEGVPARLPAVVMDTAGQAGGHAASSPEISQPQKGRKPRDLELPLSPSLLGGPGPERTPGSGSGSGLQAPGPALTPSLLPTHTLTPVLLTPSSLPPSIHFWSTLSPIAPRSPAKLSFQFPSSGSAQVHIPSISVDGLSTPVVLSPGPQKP
In short, it runs like this: as §1

For the next assay, the target named is T5, GABPA (Homo sapiens, UniProt Q06546 1-454).
T5 sequence: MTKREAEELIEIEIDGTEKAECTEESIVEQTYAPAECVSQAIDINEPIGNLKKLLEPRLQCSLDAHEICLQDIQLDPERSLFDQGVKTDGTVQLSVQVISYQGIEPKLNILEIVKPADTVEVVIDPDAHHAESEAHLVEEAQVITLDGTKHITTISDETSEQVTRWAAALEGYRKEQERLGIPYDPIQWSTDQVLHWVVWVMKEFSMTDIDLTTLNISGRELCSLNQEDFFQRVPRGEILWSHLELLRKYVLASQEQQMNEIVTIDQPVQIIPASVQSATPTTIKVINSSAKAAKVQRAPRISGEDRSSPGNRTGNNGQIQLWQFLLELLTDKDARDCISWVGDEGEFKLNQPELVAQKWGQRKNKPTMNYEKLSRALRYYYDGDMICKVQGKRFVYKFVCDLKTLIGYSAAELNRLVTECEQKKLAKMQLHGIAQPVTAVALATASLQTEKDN
In short, it runs like this:
as §1

Another assay concerns the target SPIB (Homo sapiens, UniProt Q01892 1-262). The procedure, abridged:
as §1

The next assay has as its target T6, ELK3 (Homo sapiens, UniProt P41970 1-407).
T6 sequence: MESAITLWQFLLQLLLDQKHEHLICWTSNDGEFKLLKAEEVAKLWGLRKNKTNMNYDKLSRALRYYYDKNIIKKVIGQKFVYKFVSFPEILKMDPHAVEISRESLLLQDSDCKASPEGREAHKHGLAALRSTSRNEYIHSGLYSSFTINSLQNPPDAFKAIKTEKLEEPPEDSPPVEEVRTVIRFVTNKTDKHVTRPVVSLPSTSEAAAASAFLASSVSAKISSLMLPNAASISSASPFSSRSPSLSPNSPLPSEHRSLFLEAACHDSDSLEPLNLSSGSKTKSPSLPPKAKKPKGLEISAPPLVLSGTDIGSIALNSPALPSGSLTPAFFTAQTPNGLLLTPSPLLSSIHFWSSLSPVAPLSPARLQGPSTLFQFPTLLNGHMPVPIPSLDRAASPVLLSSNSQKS
In short, it runs like this: as §1

A further assay addresses T7, ELK4 (Homo sapiens, UniProt P28324-2 1-405).
T7 sequence: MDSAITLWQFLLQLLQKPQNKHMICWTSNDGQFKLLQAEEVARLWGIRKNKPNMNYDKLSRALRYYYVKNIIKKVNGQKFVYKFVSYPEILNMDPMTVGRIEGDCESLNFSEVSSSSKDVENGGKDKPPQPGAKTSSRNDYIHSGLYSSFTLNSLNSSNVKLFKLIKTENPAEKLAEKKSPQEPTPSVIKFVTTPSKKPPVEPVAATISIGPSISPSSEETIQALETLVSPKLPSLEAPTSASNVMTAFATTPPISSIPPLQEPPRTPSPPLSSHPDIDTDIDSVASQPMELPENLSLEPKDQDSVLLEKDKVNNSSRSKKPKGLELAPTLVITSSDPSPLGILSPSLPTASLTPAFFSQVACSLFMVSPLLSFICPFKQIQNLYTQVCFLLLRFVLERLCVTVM
The procedure, abridged:
as §1

The next assay concerns the target T8, ETV2 (Homo sapiens, UniProt O00321 1-342).
T8 sequence: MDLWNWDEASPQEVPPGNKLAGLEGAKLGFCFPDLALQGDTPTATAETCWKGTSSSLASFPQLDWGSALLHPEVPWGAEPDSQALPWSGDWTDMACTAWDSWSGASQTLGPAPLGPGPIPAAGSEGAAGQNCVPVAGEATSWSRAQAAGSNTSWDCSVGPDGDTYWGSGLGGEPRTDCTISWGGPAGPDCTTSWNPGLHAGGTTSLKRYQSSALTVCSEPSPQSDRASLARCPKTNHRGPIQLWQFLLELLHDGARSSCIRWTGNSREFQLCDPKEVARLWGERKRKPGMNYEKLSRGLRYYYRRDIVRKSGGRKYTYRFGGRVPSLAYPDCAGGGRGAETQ
In short, it runs like this:
as §1

The next assay has as its target ETV1 (Homo sapiens, UniProt P50549 1-477). The procedure, abridged: as §1
A further assay addresses T9, ERF (Homo sapiens, UniProt P50548 1-548).
T9 sequence: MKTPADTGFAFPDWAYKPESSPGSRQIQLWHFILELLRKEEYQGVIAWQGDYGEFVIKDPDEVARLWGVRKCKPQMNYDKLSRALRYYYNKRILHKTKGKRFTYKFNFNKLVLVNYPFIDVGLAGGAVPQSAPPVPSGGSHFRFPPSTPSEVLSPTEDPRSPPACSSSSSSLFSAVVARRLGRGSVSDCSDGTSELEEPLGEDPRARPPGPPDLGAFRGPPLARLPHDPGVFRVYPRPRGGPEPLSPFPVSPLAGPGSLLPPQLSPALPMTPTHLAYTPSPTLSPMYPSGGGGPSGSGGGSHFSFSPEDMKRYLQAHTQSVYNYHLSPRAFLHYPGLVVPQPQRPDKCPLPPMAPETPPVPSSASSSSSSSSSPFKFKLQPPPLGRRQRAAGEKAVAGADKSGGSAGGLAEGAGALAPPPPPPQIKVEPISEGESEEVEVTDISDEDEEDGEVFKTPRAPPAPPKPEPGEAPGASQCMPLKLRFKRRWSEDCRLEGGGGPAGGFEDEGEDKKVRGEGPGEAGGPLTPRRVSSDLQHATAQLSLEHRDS
In short, it runs like this:
as §1

The target of a further assay is ETV6 (Homo sapiens, UniProt P41212 1-452). In short, it runs like this: as §1
Chain of ETV6 (P41212 whole entry): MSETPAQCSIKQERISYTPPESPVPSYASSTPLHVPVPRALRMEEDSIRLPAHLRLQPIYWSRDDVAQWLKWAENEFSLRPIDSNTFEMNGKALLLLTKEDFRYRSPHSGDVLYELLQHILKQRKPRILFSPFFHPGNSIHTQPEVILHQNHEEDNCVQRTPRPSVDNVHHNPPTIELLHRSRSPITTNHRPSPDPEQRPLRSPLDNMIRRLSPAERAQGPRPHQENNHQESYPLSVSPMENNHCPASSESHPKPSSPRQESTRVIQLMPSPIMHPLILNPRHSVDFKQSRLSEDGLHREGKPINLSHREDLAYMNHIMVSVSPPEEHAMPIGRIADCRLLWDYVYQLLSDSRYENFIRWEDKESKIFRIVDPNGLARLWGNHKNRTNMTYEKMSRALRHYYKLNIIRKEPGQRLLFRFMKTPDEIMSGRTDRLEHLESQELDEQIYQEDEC

Chain of SPIB (Q01892 whole entry): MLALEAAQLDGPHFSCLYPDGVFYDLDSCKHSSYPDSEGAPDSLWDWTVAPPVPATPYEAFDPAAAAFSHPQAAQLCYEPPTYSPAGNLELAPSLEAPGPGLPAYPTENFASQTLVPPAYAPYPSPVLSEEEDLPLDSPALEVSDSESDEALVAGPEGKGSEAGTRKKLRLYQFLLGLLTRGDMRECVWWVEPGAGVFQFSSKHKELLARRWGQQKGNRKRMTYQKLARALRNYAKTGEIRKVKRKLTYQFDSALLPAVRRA
Chain of ELF1 (P32519 whole entry): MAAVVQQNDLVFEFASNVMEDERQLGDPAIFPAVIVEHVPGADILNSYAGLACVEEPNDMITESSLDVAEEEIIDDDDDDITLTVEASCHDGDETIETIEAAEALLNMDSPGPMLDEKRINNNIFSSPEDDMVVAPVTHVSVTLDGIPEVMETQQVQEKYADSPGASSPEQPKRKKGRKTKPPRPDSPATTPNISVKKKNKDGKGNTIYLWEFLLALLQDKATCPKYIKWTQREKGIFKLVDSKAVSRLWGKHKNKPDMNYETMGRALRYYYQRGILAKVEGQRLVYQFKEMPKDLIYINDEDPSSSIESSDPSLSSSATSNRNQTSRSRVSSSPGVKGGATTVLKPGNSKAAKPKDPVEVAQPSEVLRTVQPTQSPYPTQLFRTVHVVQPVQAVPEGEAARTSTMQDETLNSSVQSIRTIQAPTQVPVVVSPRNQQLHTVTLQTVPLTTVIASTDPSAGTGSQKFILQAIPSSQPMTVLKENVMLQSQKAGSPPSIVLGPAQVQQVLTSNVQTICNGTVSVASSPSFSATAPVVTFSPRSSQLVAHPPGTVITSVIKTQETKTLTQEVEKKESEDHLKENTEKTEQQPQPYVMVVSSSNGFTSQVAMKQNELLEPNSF
Chain of ETV1 (P50549 whole entry): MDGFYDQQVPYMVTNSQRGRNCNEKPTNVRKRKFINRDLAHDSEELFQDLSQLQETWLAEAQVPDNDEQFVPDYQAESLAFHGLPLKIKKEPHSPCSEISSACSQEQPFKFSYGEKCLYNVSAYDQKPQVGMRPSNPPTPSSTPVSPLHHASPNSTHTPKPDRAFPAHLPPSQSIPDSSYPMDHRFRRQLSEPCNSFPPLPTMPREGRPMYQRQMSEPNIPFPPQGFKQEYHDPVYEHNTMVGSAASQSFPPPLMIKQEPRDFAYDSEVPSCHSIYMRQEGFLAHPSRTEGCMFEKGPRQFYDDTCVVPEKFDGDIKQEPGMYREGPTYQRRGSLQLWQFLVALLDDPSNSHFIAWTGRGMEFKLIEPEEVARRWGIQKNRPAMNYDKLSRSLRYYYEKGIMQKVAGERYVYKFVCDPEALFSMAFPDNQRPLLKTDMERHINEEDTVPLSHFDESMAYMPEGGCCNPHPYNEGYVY

On to GTCCAA, for which the binding signal with FLI1 is 1.03 fold enrichment (6-mer frequency, TF over GST control); with ELF1, 1.03 fold enrichment (6-mer frequency, TF over GST control); with ETV7 it was 1.01 fold enrichment (6-mer frequency, TF over GST control); with ETV3, 1.04 fold enrichment (6-mer frequency, TF over GST control).

Take GGTCTG: the binding signal with FLI1 was 1.03 fold enrichment (6-mer frequency, TF over GST control); with ELK1, 1.11 fold enrichment (6-mer frequency, TF over GST control); with GABPA it was 1.02 fold enrichment (6-mer frequency, TF over GST control); with SPIB, 1 fold enrichment (6-mer frequency, TF over GST control); with ELK3 it was 1.03 fold enrichment (6-mer frequency, TF over GST control); in the assay with ELK4 it was 1.07 fold enrichment (6-mer frequency, TF over GST control). For the same sequence, the binding signal with ETV2 is 1.07 fold enrichment (6-mer frequency, TF over GST control); in the assay with ETV1, 1.07 fold enrichment (6-mer frequency, TF over GST control); in the assay with ERF, 1.09 fold enrichment (6-mer frequency, TF over GST control); with ETV6 it was 1.02 fold enrichment (6-mer frequency, TF over GST control).
